Columns and labels:
Assay in all cases: DAPPL (digital affinity profiling via proximity ligation, sequencing); 10 mM Tris-HCl pH 7.5, 50 mM NaCl, 1 mM DTT, 4% glycerol, room temperature, 30 min; GST-TFs on glutathione beads, 16-mer random dsDNA library, 0.1% formaldehyde crosslink after washing; high values mean tight binding
FEV = molecular target: T1, FEV (Homo sapiens, UniProt Q99581 1-238); conditions: protein: recombinant; tags: N-terminal GST; dsDNA, one strand shown
T1 sequence: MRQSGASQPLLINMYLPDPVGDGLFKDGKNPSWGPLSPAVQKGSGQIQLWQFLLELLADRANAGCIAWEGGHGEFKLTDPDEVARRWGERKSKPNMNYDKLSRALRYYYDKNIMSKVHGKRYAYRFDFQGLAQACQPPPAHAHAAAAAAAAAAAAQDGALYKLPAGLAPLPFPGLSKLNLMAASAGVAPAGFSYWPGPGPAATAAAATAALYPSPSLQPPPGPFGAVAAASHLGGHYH
How it was run: (§1)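 Human transcription factors were made in yeast as GST fusions, captured on glutathione beads and barcoded with DNA. With a tag-only sample included, the pool was incubated with 200 nmole of a random double-stranded 16-mer DNA library in Tris/NaCl/DTT/glycerol buffer at room temperature for 30 min, then crosslinked with 0.1% formaldehyde after washing, ligated by proximity, amplified and sequenced. For binding signal, each hexamer's read frequency for a factor is divided by its frequency for the tag-only sample.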

ETV5 = ETV5 (Homo sapiens, UniProt P41161 1-510); conditions: protein: recombinant; tags: N-terminal GST; dsDNA, one strand shown
How it was run: as §1

HSF1 = HSF1 (Homo sapiens, UniProt Q00613 1-529); conditions: protein: recombinant; tags: N-terminal GST; chain copies: 3; dsDNA, one strand shown
How it was run: as §1

SPIC = molecular target: T2, SPIC (Homo sapiens, UniProt Q8N5J4 1-248); conditions: protein: recombinant; tags: N-terminal GST; dsDNA, one strand shown
T2 sequence: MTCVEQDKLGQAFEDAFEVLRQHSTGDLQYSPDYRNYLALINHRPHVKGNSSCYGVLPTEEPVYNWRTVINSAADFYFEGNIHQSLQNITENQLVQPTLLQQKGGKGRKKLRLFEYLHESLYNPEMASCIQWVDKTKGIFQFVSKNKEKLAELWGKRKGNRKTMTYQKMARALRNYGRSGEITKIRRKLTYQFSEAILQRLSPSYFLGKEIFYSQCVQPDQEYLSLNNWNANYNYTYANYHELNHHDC
How it was run: as §1

ELF4 = ELF4 (Homo sapiens, UniProt Q99607 1-663); conditions: protein: recombinant; tags: N-terminal GST; dsDNA, one strand shown
How it was run: as §1

ELK4 = molecular target: T3, ELK4 (Homo sapiens, UniProt P28324-2 1-405); conditions: protein: recombinant; tags: N-terminal GST; dsDNA, one strand shown
T3 sequence: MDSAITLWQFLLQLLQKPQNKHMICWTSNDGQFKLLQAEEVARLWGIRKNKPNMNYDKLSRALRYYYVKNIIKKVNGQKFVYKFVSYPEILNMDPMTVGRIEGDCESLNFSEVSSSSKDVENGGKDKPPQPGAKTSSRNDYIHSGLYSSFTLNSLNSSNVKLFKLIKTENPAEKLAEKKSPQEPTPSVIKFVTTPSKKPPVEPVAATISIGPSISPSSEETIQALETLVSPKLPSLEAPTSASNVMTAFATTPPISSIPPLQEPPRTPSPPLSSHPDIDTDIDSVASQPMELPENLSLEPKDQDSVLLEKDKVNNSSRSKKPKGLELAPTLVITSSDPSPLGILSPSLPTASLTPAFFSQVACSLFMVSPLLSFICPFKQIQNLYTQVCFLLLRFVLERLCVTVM
How it was run: as §1

ETV2 = molecular target: T4, ETV2 (Homo sapiens, UniProt O00321 1-342); conditions: protein: recombinant; tags: N-terminal GST; dsDNA, one strand shown
T4 sequence: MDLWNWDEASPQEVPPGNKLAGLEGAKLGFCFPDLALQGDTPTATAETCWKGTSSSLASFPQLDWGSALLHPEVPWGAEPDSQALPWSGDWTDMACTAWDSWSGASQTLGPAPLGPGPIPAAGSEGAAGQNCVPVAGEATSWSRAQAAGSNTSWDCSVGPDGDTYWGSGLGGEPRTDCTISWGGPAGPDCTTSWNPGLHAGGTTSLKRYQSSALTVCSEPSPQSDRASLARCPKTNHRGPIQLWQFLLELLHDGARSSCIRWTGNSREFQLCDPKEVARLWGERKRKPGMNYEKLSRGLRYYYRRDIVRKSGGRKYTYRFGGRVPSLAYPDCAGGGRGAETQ
How it was run: as §1

ELF3 = molecular target: T5, ELF3 (Homo sapiens, UniProt P78545 1-371); conditions: protein: recombinant; tags: N-terminal GST; dsDNA, one strand shown
T5 sequence: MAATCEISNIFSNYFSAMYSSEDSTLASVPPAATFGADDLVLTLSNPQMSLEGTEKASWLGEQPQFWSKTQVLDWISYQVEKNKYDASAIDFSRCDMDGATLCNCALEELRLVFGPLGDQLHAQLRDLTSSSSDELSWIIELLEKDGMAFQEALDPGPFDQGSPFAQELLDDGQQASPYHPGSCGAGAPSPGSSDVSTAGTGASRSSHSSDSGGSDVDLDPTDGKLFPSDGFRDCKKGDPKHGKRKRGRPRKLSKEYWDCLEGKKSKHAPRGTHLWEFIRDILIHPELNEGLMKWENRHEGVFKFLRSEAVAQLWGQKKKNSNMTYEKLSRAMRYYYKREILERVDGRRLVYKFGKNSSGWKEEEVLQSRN
How it was run: as §1

CRX = CRX (Homo sapiens, UniProt O43186 1-299); conditions: protein: recombinant; tags: N-terminal GST; dsDNA, one strand shown
How it was run: as §1

ETV1 = ETV1 (Homo sapiens, UniProt P50549 1-477); conditions: protein: recombinant; tags: N-terminal GST; dsDNA, one strand shown
How it was run: as §1

ERF = molecular target: T6, ERF (Homo sapiens, UniProt P50548 1-548); conditions: protein: recombinant; tags: N-terminal GST; dsDNA, one strand shown
T6 sequence: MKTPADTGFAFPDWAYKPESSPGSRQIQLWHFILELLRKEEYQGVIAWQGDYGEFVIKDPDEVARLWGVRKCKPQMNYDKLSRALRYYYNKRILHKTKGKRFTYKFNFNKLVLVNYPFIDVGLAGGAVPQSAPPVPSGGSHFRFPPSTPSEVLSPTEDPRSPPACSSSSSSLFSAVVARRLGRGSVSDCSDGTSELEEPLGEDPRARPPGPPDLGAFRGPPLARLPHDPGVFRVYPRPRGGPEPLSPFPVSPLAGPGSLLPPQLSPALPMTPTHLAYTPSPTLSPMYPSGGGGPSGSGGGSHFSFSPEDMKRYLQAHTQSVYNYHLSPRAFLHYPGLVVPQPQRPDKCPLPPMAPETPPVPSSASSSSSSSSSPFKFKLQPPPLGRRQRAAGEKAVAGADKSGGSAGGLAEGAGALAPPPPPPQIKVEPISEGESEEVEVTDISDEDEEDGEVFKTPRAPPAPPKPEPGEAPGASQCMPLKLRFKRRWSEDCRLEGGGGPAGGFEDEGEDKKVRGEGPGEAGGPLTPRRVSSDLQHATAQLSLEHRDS
How it was run: as §1

ETV3L = molecular target: T7, ETV3L (Homo sapiens, UniProt Q6ZN32 1-361); conditions: protein: recombinant; tags: N-terminal GST; dsDNA, one strand shown
T7 sequence: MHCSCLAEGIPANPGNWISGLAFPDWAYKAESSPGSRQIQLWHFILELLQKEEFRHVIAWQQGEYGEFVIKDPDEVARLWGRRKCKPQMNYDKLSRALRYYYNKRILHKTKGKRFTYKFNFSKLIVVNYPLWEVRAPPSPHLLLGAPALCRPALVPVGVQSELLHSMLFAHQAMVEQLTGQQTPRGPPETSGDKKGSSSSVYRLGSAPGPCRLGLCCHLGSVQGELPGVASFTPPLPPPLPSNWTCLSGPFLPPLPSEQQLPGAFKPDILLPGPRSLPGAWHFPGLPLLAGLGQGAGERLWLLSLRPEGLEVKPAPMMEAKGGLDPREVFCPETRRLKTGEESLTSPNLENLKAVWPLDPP
How it was run: as §1

ETS2 = molecular target: T8, ETS2 (Homo sapiens, UniProt P15036 1-469); conditions: protein: recombinant; tags: N-terminal GST; dsDNA, one strand shown
T8 sequence: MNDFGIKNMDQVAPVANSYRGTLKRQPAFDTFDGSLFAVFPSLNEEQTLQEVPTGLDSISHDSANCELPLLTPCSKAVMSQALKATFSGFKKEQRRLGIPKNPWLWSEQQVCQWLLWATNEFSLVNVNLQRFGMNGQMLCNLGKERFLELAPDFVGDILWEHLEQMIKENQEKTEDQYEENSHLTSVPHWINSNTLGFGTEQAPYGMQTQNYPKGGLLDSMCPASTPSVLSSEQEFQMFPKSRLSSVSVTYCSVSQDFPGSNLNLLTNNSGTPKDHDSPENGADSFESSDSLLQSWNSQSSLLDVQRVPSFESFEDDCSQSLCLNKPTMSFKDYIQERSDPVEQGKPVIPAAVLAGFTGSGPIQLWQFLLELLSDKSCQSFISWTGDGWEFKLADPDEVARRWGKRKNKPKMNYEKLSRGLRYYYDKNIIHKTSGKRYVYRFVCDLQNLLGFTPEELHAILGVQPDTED
How it was run: as §1

SPDEF = molecular target: T9, SPDEF (Homo sapiens, UniProt O95238 1-335); conditions: protein: recombinant; tags: N-terminal GST; dsDNA, one strand shown
T9 sequence: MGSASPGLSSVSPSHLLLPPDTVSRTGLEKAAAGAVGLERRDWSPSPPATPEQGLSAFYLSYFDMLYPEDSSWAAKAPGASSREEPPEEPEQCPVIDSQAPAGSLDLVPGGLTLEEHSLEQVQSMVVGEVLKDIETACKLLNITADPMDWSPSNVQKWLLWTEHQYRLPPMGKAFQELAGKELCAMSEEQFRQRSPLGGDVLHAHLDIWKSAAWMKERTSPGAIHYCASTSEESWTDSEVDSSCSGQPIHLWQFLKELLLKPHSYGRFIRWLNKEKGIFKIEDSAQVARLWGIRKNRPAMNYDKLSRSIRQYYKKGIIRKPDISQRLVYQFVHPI
How it was run: as §1

ETV7 = molecular target: T10, ETV7 (Homo sapiens, UniProt Q9Y603 1-341); conditions: protein: recombinant; tags: N-terminal GST; dsDNA, one strand shown
T10 sequence: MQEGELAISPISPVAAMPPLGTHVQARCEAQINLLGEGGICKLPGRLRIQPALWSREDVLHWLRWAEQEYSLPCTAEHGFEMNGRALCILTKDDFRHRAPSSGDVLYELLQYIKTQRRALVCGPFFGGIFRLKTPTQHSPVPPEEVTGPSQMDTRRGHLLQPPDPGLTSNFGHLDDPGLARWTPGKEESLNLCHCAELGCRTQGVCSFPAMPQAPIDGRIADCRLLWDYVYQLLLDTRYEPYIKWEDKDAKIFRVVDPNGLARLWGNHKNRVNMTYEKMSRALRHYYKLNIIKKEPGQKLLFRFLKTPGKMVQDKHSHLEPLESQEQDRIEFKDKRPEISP
How it was run: as §1

ELF5 = molecular target: T11, ELF5 (Homo sapiens, UniProt Q9UKW6-2 1-255); conditions: protein: recombinant; tags: N-terminal GST; dsDNA, one strand shown
T11 sequence: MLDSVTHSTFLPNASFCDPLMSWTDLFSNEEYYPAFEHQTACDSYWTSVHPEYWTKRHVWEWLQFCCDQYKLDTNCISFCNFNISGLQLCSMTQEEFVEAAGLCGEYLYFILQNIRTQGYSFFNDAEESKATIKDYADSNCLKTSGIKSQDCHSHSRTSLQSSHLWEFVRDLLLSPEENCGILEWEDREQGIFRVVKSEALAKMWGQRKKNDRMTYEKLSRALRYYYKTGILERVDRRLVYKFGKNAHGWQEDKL
How it was run: as §1

ETV3 = molecular target: T12, ETV3 (Homo sapiens, UniProt P41162-2 1-143); conditions: protein: recombinant; tags: N-terminal GST; dsDNA, one strand shown
T12 sequence: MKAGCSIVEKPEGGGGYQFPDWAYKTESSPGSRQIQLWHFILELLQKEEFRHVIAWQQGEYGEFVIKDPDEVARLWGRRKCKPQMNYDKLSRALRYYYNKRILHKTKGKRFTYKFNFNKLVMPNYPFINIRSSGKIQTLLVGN
How it was run: as §1

ETV6 = ETV6 (Homo sapiens, UniProt P41212 1-452); conditions: protein: recombinant; tags: N-terminal GST; dsDNA, one strand shown
How it was run: as §1

Sequence of ETV1 (P50549 whole entry): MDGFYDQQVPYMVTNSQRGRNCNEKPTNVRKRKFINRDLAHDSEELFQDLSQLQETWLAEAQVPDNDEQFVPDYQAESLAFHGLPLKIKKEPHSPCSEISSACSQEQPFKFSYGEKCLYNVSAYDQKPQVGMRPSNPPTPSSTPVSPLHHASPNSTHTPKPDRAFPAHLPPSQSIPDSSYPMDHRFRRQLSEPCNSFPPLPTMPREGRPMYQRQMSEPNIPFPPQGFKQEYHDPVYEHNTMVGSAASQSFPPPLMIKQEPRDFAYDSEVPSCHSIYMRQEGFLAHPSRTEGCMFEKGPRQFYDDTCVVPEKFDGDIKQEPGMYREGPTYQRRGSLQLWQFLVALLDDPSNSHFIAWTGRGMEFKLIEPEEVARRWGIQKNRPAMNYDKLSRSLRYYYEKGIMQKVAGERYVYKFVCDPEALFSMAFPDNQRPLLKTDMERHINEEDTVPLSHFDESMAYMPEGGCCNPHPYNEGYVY
Sequence of ETV5 (P41161 whole entry): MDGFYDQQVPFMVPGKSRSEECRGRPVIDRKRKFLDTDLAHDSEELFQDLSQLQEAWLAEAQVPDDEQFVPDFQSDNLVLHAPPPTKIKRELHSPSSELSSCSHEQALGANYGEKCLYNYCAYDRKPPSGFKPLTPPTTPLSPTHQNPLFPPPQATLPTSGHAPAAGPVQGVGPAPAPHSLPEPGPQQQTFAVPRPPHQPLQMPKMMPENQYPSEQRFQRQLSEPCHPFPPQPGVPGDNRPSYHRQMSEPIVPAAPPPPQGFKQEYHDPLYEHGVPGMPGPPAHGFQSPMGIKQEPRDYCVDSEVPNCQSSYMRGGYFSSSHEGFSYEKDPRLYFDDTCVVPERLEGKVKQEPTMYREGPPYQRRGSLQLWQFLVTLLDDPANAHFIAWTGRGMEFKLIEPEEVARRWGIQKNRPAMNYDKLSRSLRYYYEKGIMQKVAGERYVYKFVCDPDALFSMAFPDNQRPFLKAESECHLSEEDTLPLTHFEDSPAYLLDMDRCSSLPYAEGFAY
Sequence of ETV6 (P41212 whole entry): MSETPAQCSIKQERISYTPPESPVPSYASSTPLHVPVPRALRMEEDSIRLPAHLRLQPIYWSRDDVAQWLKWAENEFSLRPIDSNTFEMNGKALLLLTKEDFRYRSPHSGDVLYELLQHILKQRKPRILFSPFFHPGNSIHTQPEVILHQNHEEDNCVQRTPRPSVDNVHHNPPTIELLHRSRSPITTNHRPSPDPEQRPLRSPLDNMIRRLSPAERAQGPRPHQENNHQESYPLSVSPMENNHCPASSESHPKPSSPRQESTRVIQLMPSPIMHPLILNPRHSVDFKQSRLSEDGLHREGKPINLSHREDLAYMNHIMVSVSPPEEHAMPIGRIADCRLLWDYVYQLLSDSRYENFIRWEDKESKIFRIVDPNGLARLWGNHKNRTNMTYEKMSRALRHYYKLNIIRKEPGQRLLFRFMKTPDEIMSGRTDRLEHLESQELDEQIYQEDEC
Sequence of HSF1 (Q00613 whole entry): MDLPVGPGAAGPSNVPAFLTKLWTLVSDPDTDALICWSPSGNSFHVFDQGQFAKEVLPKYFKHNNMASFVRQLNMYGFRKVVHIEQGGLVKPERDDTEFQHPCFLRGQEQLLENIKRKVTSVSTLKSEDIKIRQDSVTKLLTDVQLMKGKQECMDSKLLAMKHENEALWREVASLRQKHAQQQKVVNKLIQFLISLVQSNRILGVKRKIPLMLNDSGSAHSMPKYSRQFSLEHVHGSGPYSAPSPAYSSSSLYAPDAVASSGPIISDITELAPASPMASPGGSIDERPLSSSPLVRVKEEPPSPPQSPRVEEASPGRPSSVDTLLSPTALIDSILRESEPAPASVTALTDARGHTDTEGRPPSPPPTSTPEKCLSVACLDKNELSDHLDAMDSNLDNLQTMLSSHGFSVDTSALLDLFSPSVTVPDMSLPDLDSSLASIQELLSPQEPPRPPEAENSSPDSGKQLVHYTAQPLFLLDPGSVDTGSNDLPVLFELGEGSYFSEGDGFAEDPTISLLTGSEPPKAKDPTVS
Sequence of ELF4 (Q99607 whole entry): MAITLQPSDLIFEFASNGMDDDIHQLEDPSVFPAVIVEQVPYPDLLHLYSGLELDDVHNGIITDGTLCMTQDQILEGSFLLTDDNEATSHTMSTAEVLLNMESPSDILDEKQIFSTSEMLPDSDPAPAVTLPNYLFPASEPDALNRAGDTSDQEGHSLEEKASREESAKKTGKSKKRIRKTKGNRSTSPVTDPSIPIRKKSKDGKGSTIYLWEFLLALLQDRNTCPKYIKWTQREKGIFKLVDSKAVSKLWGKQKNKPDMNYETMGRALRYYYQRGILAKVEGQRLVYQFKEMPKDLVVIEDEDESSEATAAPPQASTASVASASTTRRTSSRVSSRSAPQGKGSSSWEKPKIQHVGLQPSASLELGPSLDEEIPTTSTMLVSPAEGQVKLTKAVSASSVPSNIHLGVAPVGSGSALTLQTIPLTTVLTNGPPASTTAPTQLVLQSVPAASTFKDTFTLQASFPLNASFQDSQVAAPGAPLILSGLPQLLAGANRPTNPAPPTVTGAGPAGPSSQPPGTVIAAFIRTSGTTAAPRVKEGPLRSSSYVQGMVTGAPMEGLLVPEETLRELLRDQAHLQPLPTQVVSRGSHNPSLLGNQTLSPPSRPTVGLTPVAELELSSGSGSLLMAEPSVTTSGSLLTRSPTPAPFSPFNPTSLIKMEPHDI
Sequence of CRX (O43186 whole entry): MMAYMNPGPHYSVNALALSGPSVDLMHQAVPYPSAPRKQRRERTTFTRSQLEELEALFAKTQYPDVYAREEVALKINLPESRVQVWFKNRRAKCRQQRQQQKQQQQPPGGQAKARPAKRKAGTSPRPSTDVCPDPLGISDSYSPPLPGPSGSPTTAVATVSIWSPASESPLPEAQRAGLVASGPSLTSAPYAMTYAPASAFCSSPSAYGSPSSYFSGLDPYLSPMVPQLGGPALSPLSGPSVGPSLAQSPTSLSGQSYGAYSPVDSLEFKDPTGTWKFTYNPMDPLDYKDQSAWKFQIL

Question: For GCCTAA, which binding signal (FEV) is on record?
Answer: 1.21 fold enrichment (6-mer frequency, TF over GST control)

Question: What about the binding signal (ETV5) of the same sequence?
Answer: 1.19 fold enrichment (6-mer frequency, TF over GST control)

Question: And the binding signal (HSF1)?
Answer: 1.38 fold enrichment (6-mer frequency, TF over GST control)

Question: What about the binding signal (SPIC) of the same sequence?
Answer: 1.35 fold enrichment (6-mer frequency, TF over GST control)

Question: And the binding signal (ELF4)?
Answer: 1.25 fold enrichment (6-mer frequency, TF over GST control)

Question: And the binding signal (ELK4)?
Answer: 1.25 fold enrichment (6-mer frequency, TF over GST control)

Question: What about the binding signal (ETV2) of the same sequence?
Answer: 1.19 fold enrichment (6-mer frequency, TF over GST control)

Question: And the binding signal (ELF3)?
Answer: 1.35 fold enrichment (6-mer frequency, TF over GST control)

Question: And the binding signal (CRX)?
Answer: 1.84 fold enrichment (6-mer frequency, TF over GST control)

Question: What about the binding signal (ETV1) of the same sequence?
Answer: 1.22 fold enrichment (6-mer frequency, TF over GST control)

Question: And the binding signal (ERF)?
Answer: 1.22 fold enrichment (6-mer frequency, TF over GST control)

Question: And the binding signal (ETV3L)?
Answer: 1.22 fold enrichment (6-mer frequency, TF over GST control)

Question: And the binding signal (ETS2)?
Answer: 1.31 fold enrichment (6-mer frequency, TF over GST control)

Question: What about the binding signal (SPDEF) of the same sequence?
Answer: 1.11 fold enrichment (6-mer frequency, TF over GST control)

Question: What about the binding signal (ETV7) of the same sequence?
Answer: 1.19 fold enrichment (6-mer frequency, TF over GST control)

Question: What about the binding signal (ELF5) of the same sequence?
Answer: 1.18 fold enrichment (6-mer frequency, TF over GST control)

Question: What about the binding signal (ETV3) of the same sequence?
Answer: 1.21 fold enrichment (6-mer frequency, TF over GST control)

Question: What about the binding signal (ETV6) of the same sequence?
Answer: 1.13 fold enrichment (6-mer frequency, TF over GST control)
